Measurements reported in ChEMBL document CHEMBL4513216, “Probing the Open Global Health Chemical Diversity Library for Multistage-Active Starting Points for Next-Generation Antimalarials” (ACS Infect Dis, 2020).
Among all 68,000 compounds or so, about 2,700 (4%) showed an effect of 50% or more. Only a selection was taken, and strong results are over-represented in it overall.

System: Plasmodium berghei
Assay: Screen against P. berghei liver stage (PbLuc), transformed with Luciferase, at 2uM
Assay type: functional, HepG2
Conditions: tested at 2 uM

SMILES | INHIBITION
CCCSc1ncc(-c2nccn2CCO)cn1 | 52.98%
COc1cc(F)c(-n2cnc(CCNC(C)=O)c2)cc1F | 60.13%
Cc1nccn1-c1ccc(=O)n(CCNC(=O)c2cccs2)n1 | -47.31%
Fc1ccc(CN2CCc3ncnc(C4CC4)c3CC2)cc1 | -12.06%
OC[C@H]1CN(Cc2c(Cl)cncc2Cl)C[C@H]1CN1CCCC1 | 72.91%
Cn1cnnc1C1CCN(C(=O)CCCOc2ccccc2)CC1 | 23.31%
COc1ccc2cc(C(=O)N3CCCC3Cn3cc(C)cn3)[nH]c2c1 (stereo unspecified) | 53.98%
COc1ccnc(CN2CCC=C(C(C)NC(C)=O)C2)c1OC (stereo unspecified) | 21.97%
CCn1cnnc1CNC(=O)N(C)Cc1ccc2c(c1)OCCO2 | -16.42%
CCc1noc(CS(=O)(=O)c2cccc(OC)c2)n1 | 38.33%
O=C(c1nc(Cc2c[nH]c3ccccc23)no1)N1CCCCC1 | -7.02%
CC(=O)N1CCCN(C(=O)CN(C)c2ccc(Cl)cn2)CC1 | 12.29%
OCC1(NCc2cccc(-n3cccn3)c2)CCOCC1 | -2.38%
Cc1cc(NC(=O)C(C)N2CCN(c3nc(C)ns3)CC2)on1 (stereo unspecified) | 22.29%
CCC(=O)N1CCCC(Cn2cc(-c3ccc(F)cc3)nn2)C1 (stereo unspecified) | -27.82%
COc1ncc(NCc2ccc(C#N)cc2)cc1C(N)=O | 63.31%
CCc1nc(C2CCCN2Cc2nc3ccccc3o2)no1 (stereo unspecified) | -32.11%
CNS(=O)(=O)c1ccc(CNC(=O)N(C)C(C)COC)cc1 (stereo unspecified) | -30.49%
CN(C)C[C@]12COC[C@H]1CN(C(=O)Cc1ccc3c(c1)OCO3)C2 | -2.21%
Cn1cc(C(=O)NC2CCCC2)c(-c2cccnc2)n1 | -18.81%
CCN(CC)S(=O)(=O)N1CCCC(c2ncc3c(n2)CCN(C)C3)C1 (stereo unspecified) | 3.38%
COc1ccc(-c2cc3nn(CC(N)=O)c(=O)n3c(C)n2)cc1 | 52.74%

SMILES | INHIBITION
CN1CCN(C(=O)NC2CCCC2)Cc2cccnc21 | 11.87%
Cc1ccsc1C(=O)N1CC(C(=O)NCC2CC2)C2(CCOCC2)C1 (stereo unspecified) | 2.41%
CCc1cc(NC2CCOCC2)n2nc(C)c(C)c2n1 | -35.61%
Nc1ncc(C(=O)N2CCCC(N)CC2)c(-c2ccccc2)n1 (stereo unspecified) | 50.91%
COCCCN(C)C(=O)c1cccc(Nc2cnccn2)c1 | -5.53%
COCCNC(=O)[C@H]1C[C@@H]2CCN(CCc3ccccc3)C[C@H]2O1 | -56.44%
Cc1nccc(NCc2cncc3c2CCN(CC2CCOC2)C3)n1 (stereo unspecified) | 22.23%
O=C([C@H]1C[C@H]2OCC[C@H]2N(CC2CCOCC2)C1)N1CCCCO1 | 26.31%
OCC1(O)CCN(c2ccnc3c(C(F)(F)F)cccc23)CC1 | -100.41%
Cc1cc2c(N3CCCC(OCc4cccnc4)C3)ncnc2s1 (stereo unspecified) | 3.62%
Cc1cnn(CC2CCCN2Cc2ncc(-c3ccc(F)cc3)o2)c1 (stereo unspecified) | 10.52%
CS(=O)(=O)c1cn[nH]c1C1CCCN1C(=O)c1cccnc1 (stereo unspecified) | 10.3%
Cc1ccc(CCN2CCC(N(C)Cc3noc(C4CC4)n3)C2)cc1 (stereo unspecified) | 54.85%
Cc1nn(Cc2ccc(C(=O)NCCCN3CCOCC3)o2)c(C)c1Cl | 32.66%
CCS(=O)(=O)c1ccccc1C(=O)NCc1ccnc(N(C)C)c1 | 56.67%
CN(C)CCN1CCN(Cc2cccs2)Cc2cccnc21 | 31.96%
CCN(C)c1ncc2c(c1C(=O)O)CCN(C1CCOC1)C2 (stereo unspecified) | 54.13%
COc1ncc(NCc2ccc(F)cc2)cc1C(N)=O | 17.18%
c1ccn2cc(CN3CCCC(c4ccn[nH]4)C3)nc2c1 (stereo unspecified) | 13.4%
Cc1cccc(N2CC3(CCN(c4nncs4)C3)CC2=O)c1 (stereo unspecified) | 5.77%
CCCc1cc(CNc2cc(CCC)nc3ccnn23)on1 | -15.75%
Cc1cc(=O)[nH]c(=O)n1-c1cccc(Cl)c1Cl | -12.39%

SMILES | INHIBITION
CC1CCN(S(=O)(=O)c2cccn(CC(=O)NC3CCCC3)c2=O)CC1 | -1.71%
O=C(COc1cccnc1)NCc1nncn1C1CCCCC1 | 57.75%
C=c1ccoc1=C1NN=C(CNC2CCCN(c3cccnn3)C2)O1 (stereo unspecified) | 7.01%
CC(C)C1CN(c2cccc(C#N)n2)CCCN1Cc1ccc(F)cc1 (stereo unspecified) | 8.26%
CS(=O)(=O)CCN(CC1CCCO1)C1CCCC1 (stereo unspecified) | 56.53%
CC(C)NC(=O)N1CCCC(Cn2cc(-c3ccc(F)cc3)nn2)C1 (stereo unspecified) | -17.86%
O=C(Cc1cnc(-c2c(Cl)cccc2Cl)s1)N1CCC2(CC1)OCCO2 | -6.29%
Cc1csc(N2CCC(NCC3(O)CCc4ccccc43)CC2)n1 (stereo unspecified) | 72.05%
Cn1cc(N2CCN(c3ccc(C#N)cc3F)CC2=O)cn1 | 53.98%
CCn1c(CN2CCN(C(=O)C3CCC3)CC2)nc2c(F)cccc21 | 10.22%
CCS(=O)(=O)Nc1cnn(Cc2cccc(F)c2)c1 | 3.58%
Cc1nc(O)c2nnn(C[C@H]3CCCN3C(=O)C(C)(C)C)c2n1 | -47.12%
Cc1nn(C)c(Cl)c1C1CCCN1Cc1nc(C2CC2)no1 (stereo unspecified) | 51.94%
CC(=O)N1C[C@H]2CC[C@@H](C1)N(S(=O)(=O)c1ccc(F)cc1Cl)C2 | -11.81%
OCC1CCC2(CC1)CN(Cc1ccccc1F)Cc1ccccc1O2 (stereo unspecified) | 2.71%
O=C(NCc1cncc2c1CCN(CC1CCOC1)C2)c1ccco1 (stereo unspecified) | 7.33%
CCN1CCn2c(C)cnc2C12CCN(C(=O)NCC(C)C)CC2 | -29.74%
NCc1cn(CC2CCCN(C(=O)NCc3ccc(Cl)cc3)C2)nn1 (stereo unspecified) | 62.51%
O=C(c1cc[nH]n1)N1CCc2ncnc(N3CCSCC3)c2CC1 | 24.55%
CS(=O)(=O)N1C[C@@H]2CC[C@H]1CN(Cc1ccncc1)C2 | -56.9%
Cc1cccc(CN2CCc3c(nc(N4CCC(C)CC4)[nH]c3=O)C2)n1 | 23.94%
O=C(CCN1CCOCC1)N1CCC(Cc2ccc(CO)cc2)C1 (stereo unspecified) | -11.66%

SMILES | INHIBITION
CC(=O)N1CCN(C(=O)NC(C)Cn2ccnc2)CC1 (stereo unspecified) | 14.47%
CC(C(=O)NCc1ccnc(N2CCOCC2)c1)n1cccn1 (stereo unspecified) | -7.02%
c1cc(CN2CCc3ncc(CN4CCCCC4)n3CC2)cs1 | 33.47%
Cc1cc(C(=O)N2CCCC(c3noc(C)n3)C2)[nH]n1 (stereo unspecified) | 45.75%
O=C(c1ncoc1C1CC1)N1CCCN(CCCc2ccccc2)CC1 | 26.3%
O=C1CC(c2ccc(C(=O)O)cc2)c2ncn(-c3ccccc3)c2N1 (stereo unspecified) | -29.53%
CCOc1ccc2[nH]c(=O)c(CN3CCN(S(N)(=O)=O)CC3)cc2c1 | 43.05%
Cc1nc(O)cc([C@@H]2CN(C(=O)C3CC3)C[C@H]2c2ccccc2F)n1 | -7.22%
Cc1n[nH]c(C2CN(Cc3nnc(C4CC4)n3C)CCO2)n1 (stereo unspecified) | -82.49%
CC(C)c1nnc2ccc(N3CCC(C(=O)O)CC3)nn12 | 16.54%
CC1CN(Cc2nccn2C)CCN1c1ccc2nncn2n1 (stereo unspecified) | 3.9%
CC(NC(=O)c1ccc(Cl)cc1)c1nnc(SCC(N)=O)n1C (stereo unspecified) | 14.46%
CCCSc1ncc(-c2nccn2CCC(N)=O)cn1 | 60.13%
NC(=O)C(NC1CCN(Cc2ccc(F)cc2)CC1)c1ccccc1 (stereo unspecified) | -15.03%
Cc1cn(CC(=O)Nc2cc(C(C)C)nn2C)cn1 | 5.93%
CC(C(=O)NCc1ccnc(N2CCN(C)CC2)c1)n1cccn1 (stereo unspecified) | 53.12%
CCn1cc(-c2cc(-c3ccn(C)c3)nc(N)c2C#N)cc1C#N | 17.19%
COCCCNC(=O)CN(C)C(=O)c1ccc(-n2cccc2)cc1O | -44.96%
CCOCCC(=O)Nc1cccc(Oc2ccccn2)c1 | 3.59%
Cn1cnc(S(=O)(=O)Nc2cc(C(N)=O)ccc2Cl)c1 | -53.5%
Cc1ccc(C(=O)N(C)CC(=O)NCC(F)(F)F)cn1 | 71.4%
Cc1nsc(NC(=O)N2CCC(C(C)(C)O)CC2)n1 | -0.55%

SMILES | INHIBITION
O=C(CN1C(=O)CCC1=O)N1CCOCC1 | 9.1%
CCc1ccccc1C(=O)NS(=O)(=O)CCCC#N | -32.8%
O=C(C1CCCC1)N1CCC2(CC1)OCCO2 | -29.58%
CC(NC(=O)N(C)Cc1cccc(OC(F)F)c1)c1nncn1C (stereo unspecified) | 59.03%
CS(=O)(=O)Cc1ccc(NC(=O)c2cccnc2)cc1F | -35.1%
CCc1nc(-c2ccc(NC(=O)N3CCC4(CC3)OCCO4)cc2)no1 | -16.82%
Cc1ccc(N(CC(=O)N2CCCCC2)C(=O)C2CCCO2)cc1 (stereo unspecified) | -82.35%
COc1ccc2c(ccn2CCCN)c1 | -19.92%
COCc1cnc2n1CCN(C(=O)c1cc3ccccc3o1)C2C (stereo unspecified) | -29.49%
CNC(=O)CN1CCC(c2nn(C)c(=O)n2-c2ccccc2)CC1 | 16.93%
CCc1n[nH]c(C2CN(Cc3nnc(C4CC4)n3C)CCO2)n1 (stereo unspecified) | 51.32%
COc1ccccc1CCc1nc(CC2CCN(C)CC2)no1 | 34.46%
CCCN(CCO)C(=O)C1CCC(=O)N(Cc2ccc(Cl)cc2)C1 (stereo unspecified) | -49.57%
O=C(NC1CCC(O)CC1)c1cnc2c(cnn2C2CCCC2)c1 (stereo unspecified) | 38.49%
Cc1ccc(NC2CCN(C(=O)CCc3nccs3)CC2)nn1 | 3.06%
COCCOCC(=O)NCCCOC1CCCc2ccccc21 (stereo unspecified) | 12.22%
CC1CCC(NS(=O)(=O)CC(=O)Nc2ccc(N3CCCC3)cn2)CC1 (stereo unspecified) | -3.25%
COc1ccc(N2CCN(CC[C@H](O)c3ccccc3)CC2=O)cc1 | 17.28%
